# Assay outcomes (PubChem)
# TDP1 cell CPT: qHTS for Inhibitors of human tyrosyl-DNA phosphodiesterase 1 (TDP1): qHTS in cells in presence of CPT. chicken DT40 Tdp1-/-;hTDP1 cells + 20 nM CPT, ATP luminescence, 48 h. Potency, µM (doses to about 46.2 µM), most hits filed as inhibitors. 12% of 420,000 active. AID 686979, 2013; further: nearly all actives have a fitted effect of over 55% in size
#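 Chicken DT40 Tdp1-/- cells stably complemented with human TDP1 were seeded at 400 cells/well in medium containing 20 nM camptothecin, exposed to pin-transferred compounds, and grown at 37 °C for at least 48 hr. Viability was read as ATP luminescence.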
# DT40 TDP1 no CPT: qHTS for Inhibitors of human tyrosyl-DNA phosphodiesterase 1 (TDP1): qHTS in cells in absence of CPT | DT40 Tdp1-/- hTDP1 cells, no CPT, ATP luminescence, 48 h | Potency, µM (series often up to 46.2 µM), usual class: inhibitors | 15% of 420,000 active | AID 686978, 2013; further: nearly all actives have a fitted effect of over 55% in size
#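 Compound effects on proliferation are scored in DT40 Tdp1-/-;hTDP1 cells in the absence of CPT. ATP levels (CellTiter-Glo luminescence) are recorded after a ≥48 hr, 37 °C incubation.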
# HT1080-NT tox: qHTS for induction of synthetic lethality in tumor cells producing 2HG: qHTS for the HT-1080-NT fibrosarcoma cell line; AID 686970, 2013; Potency, µM (top dose mostly 46.1 µM), usual class: cytotoxic; 1.6% of 360,000 active; HT-1080-NT fibrosarcoma viability, CellTiter-Glo ATP luminescence, 48 h;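 further: NT is the 2HG producing partner of a matched IDH1 knockdown line; nearly all actives have a fitted effect of over 55% in size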
#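 Luminescent CellTiter-Glo readout after 48 hours of compound exposure at 37 degrees C defined viability of HT-1080-NT cells. Activity was normalized to DMSO wells and cell-free media wells; concentration-response curves were fitted and assigned curve classes.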
# HT1080 IDH1KD tx: qHTS for induction of synthetic lethality in tumor cells producing 2HG: qHTS for the HT-1080-IDH1KD cell line; HT-1080 IDH1 knockdown viability, ATP luminescence, 48 h; Potency, µM (doses to about 46.1 µM), hits mostly cytotoxic; 2% of 360,000 active; AID 686971, 2013
#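 Luminescent ATP read-out (CellTiter-Glo, 10 min at room temperature) after 48 h compound exposure at 37 °C gave viability of IDH1-knockdown HT-1080 cells. Activity was normalised to DMSO and cell-free wells, then fitted as concentration-response curves.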
# IL-1B inflam inh: qHTS for Inhibitors of Inflammasome Signaling: IL-1-beta AlphaLISA Primary Screen; THP-1 LPS/ATP IL-1B secretion, AlphaLISA, 16 h; stronger effect = lower value; activity change, % at 57.5 µM; 4.7% of 360,000 active; in the data active means activity change below about -50%; inconclusive means mostly about -30% to -49%
#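 THP-1 cells pretreated 1 hr with compounds (up to 57.5 uM final), then stimulated with LPS (250 ng/mL final) plus ATP (1.25 mM final); secreted IL-1B measured by AlphaLISA after 16 hr, decreased signal indicating inhibition.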
# Hits are given with their value; – = inactive; ? = inconclusive; · = no result shown. Only some compounds are listed: those with a hit (about 19% of all), similar ones and a draw of the others. Unless noted, the call rests on the fitted dose curve; in most records, active means well fitted curve in the direction sought with a large enough effect; inconclusive means small, poorly fitted or top-dose-only effect, or another doubt; inactive means no such curve, though single readings can be large; an effect the other way counts as inactive or inconclusive.
SMILES,TDP1 cell CPT,DT40 TDP1 no CPT,HT1080-NT tox,HT1080 IDH1KD tx,IL-1B inflam inh
O=C(Nc1cccc(Cl)c1Cl)c1csc([C@@H]2O[C@H](CO)[C@@H](O)[C@H]2O)n1,23.1µM,?,–,–,–
CC(C)N1CCc2c(sc(NC(=O)c3nc4ccccc4s3)c2C(N)=O)C1,13µM,21µM,?,–,–
Cc1ccc2[nH]c(=O)c(CNS(=O)(=O)c3ccccc3)c(-c3ccccc3)c2c1,?,18µM,–,–,–
CCN(CC)c1ccc(/C=N/NC(=S)NC)c(O)c1,0.731µM,0.517µM,–,–,–
O=C(NCCc1csc2nc(-c3ccccc3F)nn12)c1ccccc1C(F)(F)F,7.3µM,9.2µM,·,·,·
CC(C)c1ccccc1NC(=O)Nc1ccc2c(c1)OCO2,16µM,–,–,–,–
COc1ccc(OC)c(Nc2nc(N)c([N+](=O)[O-])c(NCc3ccccc3)n2)c1,?,?,–,–,·
Cn1c(CNC(=O)CCNC(=O)c2cccc(F)c2)cc(=O)n(C)c1=O,–,–,–,–,–
O=C(NCc1ccccc1Cl)c1csc([C@H]2C[C@H](O)[C@@H](CO)O2)n1,–,–,–,–,–
Cc1nnc(NCc2ccc(F)cc2)c2c1nnn2Cc1ccccc1Cl,2.91µM,2.31µM,·,·,·
COc1ccc(NC(=O)CN2CCN(CC(=O)Nc3ccccc3Cl)CC2)cc1Cl,14.6µM,11.6µM,–,–,-51.4
CCOc1ccc(C(=O)N/N=C(\c2ccccc2)c2ccccn2)cc1,2.1µM,2.9µM,?,2.3µM,-100
CCOC(=O)C1CCN(C(=O)c2ccc3c(c2)NC(=O)/C(=C/c2ccccc2)S3)CC1,?,?,–,–,–
CSc1ccc(CCNC(=O)C(C)n2c(C)c3cnn(-c4ccccc4)c(=O)c3c2C)cc1 (stereo not drawn),26µM,?,·,·,·
CCOC(=O)CCS(=O)(=O)c1ccc(-c2ccc(S(=O)(=O)CCC(=O)OCC)cc2)cc1,–,–,–,–,-98.9
COc1ccc(OCCNC(=O)c2ccccc2OCC(=O)Nc2ccc(NC(C)=O)cc2)cc1,18µM,15µM,–,–,–
CC(C)C1C(=O)N(Cc2cn(CCC3OCCO3)nn2)CCS(=O)(=O)N1Cc1ccc(-c2ccc(F)cc2)cc1 (stereo not drawn),?,?,–,–,–
CCCOc1ccc(CNC(=S)N/N=C/c2ccc([N+](=O)[O-])cc2)cc1,?,21µM,?,?,–
O=C1C(=O)N(C/C=C/c2ccccc2)c2ccccc21,0.92µM,0.581µM,?,?,–
COc1ccccc1CNC(=O)c1oc2ccccc2c1C,–,–,–,–,–
CCOC(=O)C(=NO)C1=CSC2=NNC(C)(C)N12,?,21µM,–,–,–
CCOc1ccccc1NC(=S)Nc1ncccc1C,?,29µM,?,?,–
CCN(CC)CCCNC(=O)CCC(=O)Nc1ccc2nc(N3CCC(C)CC3)cc(C)c2c1,?,?,–,–,–
COc1ccc(CNC(=O)CN2C(=O)c3ccccc3C2=O)cc1,–,–,–,–,–
O=C(O)Cn1nnc(-c2ccccc2)c1COc1ccccc1,–,–,?,–,–
Cc1c(C(=O)OCC(=O)NCCN2C(=O)CSC2=O)cccc1[N+](=O)[O-],–,–,?,–,–
O=C1C(=O)N(CCCc2ccccc2)c2ccccc21,2.06µM,1.64µM,–,–,–
COC(=O)c1ccc(NC(=O)CN2CCN(S(=O)(=O)c3ccc(Br)cc3)CC2)cc1,?,18µM,–,–,–
COc1ccc(CCNC(=O)CSc2ncc(C(=O)Nc3ccccc3)c(=O)n2C)cc1,?,?,–,–,–
